TRHR enhancer-1 = qHTS for Small Molecule Agonists and Allosteric Enhancers of Human TRH Receptor: Primary Screen for Enhancers; TRHR cells, fluo-8 calcium fluorescence, EC20 TRH enhancement; actives 0.66% (n = 360,000); enhancement, % at 2 µM; Thyrotropin-releasing hormone receptor (Homo sapiens), P34981; in the data active = enhancement above about 30%; also: 0% is about no effect
Target sequence (P34981 whole entry, looked up): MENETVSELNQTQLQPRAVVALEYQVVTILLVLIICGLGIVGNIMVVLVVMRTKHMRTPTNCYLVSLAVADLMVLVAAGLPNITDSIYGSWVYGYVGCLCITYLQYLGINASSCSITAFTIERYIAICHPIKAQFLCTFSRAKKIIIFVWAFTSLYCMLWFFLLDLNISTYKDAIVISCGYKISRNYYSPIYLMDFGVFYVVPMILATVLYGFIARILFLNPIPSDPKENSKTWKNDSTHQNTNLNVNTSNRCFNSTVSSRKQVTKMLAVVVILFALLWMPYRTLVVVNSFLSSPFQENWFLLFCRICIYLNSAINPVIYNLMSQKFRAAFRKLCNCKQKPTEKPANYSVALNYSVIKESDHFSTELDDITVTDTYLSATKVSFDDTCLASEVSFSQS
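Enhancer read-out: after compound pinning and an initial kinetic agonist-mode read, an EC20 of TRH (10 nM final) was injected and fluo-8 calcium signal (Ex 480/Em 530) followed at 1 s/cycle for 100 cycles in TRHR-expressing cells.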
D1 potentiator = Potentiators of Human D1 Dopamine Receptor: qHTS; D(1A) dopamine receptor (Homo sapiens), P21728; HEK293 TREx D1 cells, calcium flux, dopamine EC20 potentiation; potentiation, % at 10 µM; actives 0.036% (n = 360,000); in the data active = potentiation above about 30%; also: 0% is about no effect
D1 antag = Antagonist of Human D 1 Dopamine Receptor: qHTS; activity change, negative = inhibition, % at 10 µM; HEK293 TREx D1 cells, calcium flux, dopamine EC80; stronger effect = lower value; D(1A) dopamine receptor (Homo sapiens), P21728; actives 3.2% (n = 360,000); AID 504652, 2011; in the data active = activity change below about -30%; also: % is scaled to controls: 0 for no effect and ±100 for the full control effect
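Tetracycline-induced HEK293 Trex D1 cells, force-coupled to calcium, dye-loaded; compounds added and read 180 s, then EC80 dopamine added and calcium flux tracked kinetically another 180 s.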
D1 agonist = Allosteric Agonists of the Human D1 Dopamine Receptor: qHTS; activation, % at 2 µM; actives 1% (n = 360,000); HEK293 T-REx D1 cells, calcium flux, agonist mode; also: 0% is about no effect
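Agonism was scored from calcium flux recorded over 180 s (1 read/s) after pintool compound addition, following a 10-cycle baseline. Cells were inducible force-coupled HEK293 TREx D1, plated overnight at 30 C and loaded with no-wash calcium dye.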
TRHR agonist-1 = qHTS for Small Molecule Agonists and Allosteric Enhancers of Human TRH Receptor: Primary Screen for Agonists | TRHR cells, calcium flux fluo-8, FDSS agonist mode | actives 0.18% (n = 360,000) | activation, % at 2 µM | Thyrotropin-releasing hormone receptor (Homo sapiens), P34981; also: 0% is about no effect
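In this calcium-flux screen, cells bearing human TRHR are dye-loaded with fluo-8, baselined for 10 cycles, then exposed to library compounds; positive kinetic calcium responses during the agonist phase mark hits, with TRH as control.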
TRHR enhancer-2 = qHTS for Small Molecule Agonists and Allosteric Enhancers of Human TRH Receptor: Confirmation Screen for Enhancers. TRH receptor cell assay, enhancer confirmation qHTS. 970 tested, under 10 active. AID 493076, 2011. activity change, negative = inhibition, % at 46.1 µM. shares compounds with TRHR enhancer-1; active = well fitted curve in the direction sought with a large enough effect; inconclusive = small, poorly fitted or top-dose-only effect, or another doubt; inactive = no such curve, though single readings can be large; an effect the other way counts as inactive or inconclusive;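 also: compound effect scored on response to added TRH at EC20 of 10 nM; 0% is about no effect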
TRHR agonist-2 = qHTS for Small Molecule Agonists and Allosteric Enhancers of Human TRH Receptor: Confirmation Screen for Agonists | shares compounds with TRHR enhancer-1 | TRHR-expressing cells, agonist activation read-out | Potency, µM (series often up to 46.1 µM), inactives show top-dose activation, hits mostly activators | actives 8% (n = 970) | AID 493078, 2011; active = well fitted curve in the direction sought with a large enough effect; inconclusive = small, poorly fitted or top-dose-only effect, or another doubt; inactive = no such curve, though single readings can be large; an effect the other way counts as inactive or inconclusive; also: potency is read from the fitted curve at half-maximal effect; 0% is about no effect; nearly all actives have a fitted effect of over 75% in size
* = called active by the depositor. The list is not random: actives were taken first. Their share in the collection is about 4.6%. Rule as the data show it, unless noted: active = activation above about 30%; inactive = the rest.

How did Cc1ccc(NC(=O)C2CCN(S(=O)(=O)c3ccc4c(c3)CCCC(=O)N4)CC2)c(Br)c1 do in these assays?
TRHR enhancer-1: -1.4; D1 potentiator: -4.8; D1 antag: -5.5; D1 agonist: 4.0; TRHR agonist-1: 0.2

Results for Cc1cccc(CCNC(=O)C2CCN(S(=O)(=O)c3cccc4cccnc34)CC2)c1 ?
TRHR enhancer-1: 13.5; D1 potentiator: 5.9; D1 antag: -5.4; D1 agonist: -1.1; TRHR agonist-1: -0.9

What do the screens show for `CCOC(=O)N1CCc2c(sc3c2c(=O)n(Cc2ccccc2)c(=O)n3CC(=O)Nc2cccc(CC)c2)C1`?
TRHR enhancer-1: -9.4; D1 potentiator: 3.4; D1 antag: -4.5; D1 agonist: 7.6; TRHR agonist-1: 0.5

Results for COc1ccc(S(=O)(=O)N(CCc2ccccc2)CC(=O)Nc2cc(Cl)ccc2C)cc1 ?
TRHR enhancer-1: -3.9; D1 potentiator: -1.4; D1 antag: -7.1; D1 agonist: 23.3; TRHR agonist-1: 3.1

How did Fc1cccc(Nc2ncnc3c2cnn3-c2ccccc2)c1 do in these assays?
TRHR enhancer-1: 2.4; D1 potentiator: -12.6; D1 antag: -13.5; D1 agonist: 2.7; TRHR agonist-1: 1.2

What do the screens show for `O=C(NC1CC1)C1=NOC(CNc2ncc(C(F)(F)F)cc2Cl)C1` (stereo unspecified)?
TRHR enhancer-1: 46.3*; D1 potentiator: 2.4; D1 antag: 1.3; D1 agonist: 0.9; TRHR agonist-1: 0.5; TRHR enhancer-2: -4.6; TRHR agonist-2: 2.1%

How did CC(=O)N/N=C/c1c(C)[nH]n(-c2ccccc2)c1=O do in these assays?
TRHR enhancer-1: 44.2*; D1 potentiator: -8.9; D1 antag: -24.0; D1 agonist: 4.2; TRHR agonist-1: -0.8; TRHR enhancer-2: -4.3; TRHR agonist-2: 5.0%

What do the screens show for `C=CCNC(=O)/C(C#N)=C\c1cc(Cl)c(OCC)c(OC)c1`?
TRHR enhancer-1: -8.3; D1 potentiator: -3.6; D1 antag: 2.8; D1 agonist: 1.1; TRHR agonist-1: 0.7

Results for COc1ccc(N(C(=O)Cn2nnc3ccccc32)C(C(=O)NCc2ccccc2)c2ccc(F)cc2)cc1 (stereo unspecified) ?
TRHR enhancer-1: 9.2; D1 potentiator: 0.7; D1 antag: 11.4; D1 agonist: 2.1; TRHR agonist-1: 0.5

How did CC(C)(C)OC(=O)N1CCC(c2c(C(=O)N3CCN(C(=O)c4ccco4)CC3)cnn2-c2ccccc2Cl)CC1 do in these assays?
TRHR enhancer-1: 4.2; D1 potentiator: 3.1; D1 antag: 10.4; D1 agonist: -0.3; TRHR agonist-1: 0.6

What do the screens show for `Cc1ccc2scc(N3CCN(c4ccccc4)CC3)c(=O)c2c1`?
TRHR enhancer-1: 5.1; D1 potentiator: -0.7; D1 antag: -6.5; D1 agonist: 2.3; TRHR agonist-1: -0.1

Results for O=C(Cc1ccccc1)Nc1ccc(N2CCCC2)cc1 ?
TRHR enhancer-1: -0.6; D1 potentiator: -3.1; D1 antag: 12.5; D1 agonist: -0.1; TRHR agonist-1: 0.3

How did CCCC(=O)Nc1cccc2c1CCCC2 do in these assays?
TRHR enhancer-1: 48.8*; D1 potentiator: -10.9; D1 antag: -17.6; D1 agonist: 2.6; TRHR agonist-1: -0.3; TRHR enhancer-2: -0.9; TRHR agonist-2: -0.3%

How did COc1ccc(C(=O)C2CCN(C(=O)c3ccco3)CC2)cc1 do in these assays?
TRHR enhancer-1: 48.6*; D1 potentiator: -4.9; D1 antag: -39.8*; D1 agonist: 4.1; TRHR agonist-1: -0.5; TRHR enhancer-2: inconclusive; TRHR agonist-2: 6.7%

What do the screens show for `O=C(Nc1cccc2ncccc12)c1ccco1`?
TRHR enhancer-1: 50.7*; D1 potentiator: -7.2; D1 antag: 3.7; D1 agonist: 4.9; TRHR agonist-1: 0.2; TRHR enhancer-2: -5.6; TRHR agonist-2: 0.5%

How did CN(C)CCNC(=O)C1(O)c2cc(Br)ccc2NC(=O)N1c1ccc(Cl)cc1 (stereo unspecified) do in these assays?
TRHR enhancer-1: -2.5; D1 potentiator: -1.1; D1 antag: -10.3; D1 agonist: -0.2; TRHR agonist-1: 0.5

How did CNC(=O)CN(C)S(=O)(=O)c1ccc(OC)c(Cl)c1 do in these assays?
TRHR enhancer-1: 74.6*; D1 potentiator: -2.1; D1 antag: 3.4; D1 agonist: 0.5; TRHR agonist-1: -0.3; TRHR enhancer-2: -4.0; TRHR agonist-2: -0.7%

What do the screens show for `C/C(CC(=O)Nc1ccc([N+](=O)[O-])cc1)=N/NC(=O)C1C2CCCCC21` (stereo unspecified)?
TRHR enhancer-1: 0.2; D1 potentiator: 0.4; D1 antag: -3.1; D1 agonist: 1.0; TRHR agonist-1: -0.2

What do the screens show for `CCOC(=O)Cn1c(=O)n(CC2CCCO2)c2nc(-c3ccc(OCC)cc3)nc(C(N)=O)c21` (stereo unspecified)?
TRHR enhancer-1: 8.2; D1 potentiator: 5.8; D1 antag: -4.8; D1 agonist: 3.4; TRHR agonist-1: -0.4

How did O=C(Nc1ccc([N+](=O)[O-])cc1)c1nc[nH]c1C(=O)NC1CCCCC1 do in these assays?
TRHR enhancer-1: 6.8; D1 potentiator: -4.5; D1 antag: -8.9; D1 agonist: 2.3; TRHR agonist-1: 42.6*; TRHR enhancer-2: 3.9; TRHR agonist-2: -0.7%

How did Cc1ccc(Cl)cc1N1CCN(S(=O)(=O)N2CCCCC2)CC1 do in these assays?
TRHR enhancer-1: 42.9*; D1 potentiator: -0.7; D1 antag: 12.2; D1 agonist: 9.7; TRHR agonist-1: 0.0; TRHR enhancer-2: 0.2; TRHR agonist-2: 1.1%

Results for COCCCc1cc(F)c(S(=O)(=O)N2CCN(S(=O)(=O)c3ccc4c(c3)OCCO4)CC2)cc1F ?
TRHR enhancer-1: -0.7; D1 potentiator: -2.1; D1 antag: -1.8; D1 agonist: 2.8; TRHR agonist-1: 1.5

Screens (PubChem)
